Screening data as filed in PubChem.
GoLoco inh red – blocks human Gai1 binding to RGS12 GoLoco peptide, red readout | P63096 | Gai1:RGS12 GoLoco peptide FP, rhodamine, 10 min | Potency, µM (highest dose often 61.6 µM), for the others: at the highest dose activity, negative = inhibition, most hits filed as inhibitors | actives 0.44% (n = 230,000) | AID 880; active = well fitted inhibition curve with a large enough effect, not every such curve was filed as active; inactive = no such curve, though single readings can be large or run the other way; also: potency is read from the fitted curve at half-maximal effect; % is scaled to controls: 0 for no effect and ±100 for the full control effect; nearly all actives have a fitted effect of over 30% in size
PNC assembly inh – perinucleolar compartment assembly inhibition | AID 2417 | activity change (PNC), negative = inhibition, % at 10 µM | actives 3.1% (n = 140,000) | PC3M PTB-GFP, PNC prevalence imaging, 16 h; active compounds read low;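 active = readout at or below -70, meaning at least 70% loss of cells showing the perinucleolar compartment, a nuclear body marking cancer cells; inconclusive = readout between -30 and a set limit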;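 also: plate controls were DMSO wells for no effect and camptothecin positive control wells for full effect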
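PC3M cells stably expressing PTB-GFP, 750–1000 cells/well, treated 16 h at 37 °C with compound (23 nl of library stock), in duplicate. After paraformaldehyde fixation and Hoechst stain, imaged at 20x; PNC prevalence scored by image analysis.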
HTT aggregate – inhibitors of mutant huntingtin aggregate formation in PC12 cells | PC12 HttQ103-GFP aggregates, Acumen cytometry, 40 h | Potency, µM (highest dose often 46.1 µM), for inactives: at the top dose activity change, negative = inhibition, most hits filed as inhibitors | actives 1.1% (n = 220,000); also: potency is read from the fitted curve at half-maximal effect; % is scaled to controls: 0 for no effect and ±100 for the full control effect; nearly all actives have a fitted effect of over 60% in size
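Read-out: GFP aggregate count by laser scanning cytometer (488 nm excitation, 500-530 nm emission, 1–25 µm objects >6 SD above background). Cells: PC12, inducible HTTex1-Q103-GFP, 100 nM tebufenozide; compounds titrated.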
HTT cytoprotect – cytoprotection in Huntington HTT-Q103 PC12 cell model | PC12 HTT-Q103 induced, cytoprotection, ATP luminescence, 40 h | Potency, µM (doses to about 56.4 µM), for the others: cytoprotection (ATP increase), most hits filed as activators | actives 0.14% (n = 230,000); also: potency is read from the fitted curve at half-maximal effect; % of control where 0% means no effect; nearly all actives have a fitted effect of over 45% in size
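PC12 cells stably carrying ecdysone-inducible Htt exon 1 (Q103)–GFP were induced with 100 nM tebufenozide (final) alongside library compounds in a dose series. Cytoprotection was scored as retained ATP by ATPlite luminescence.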
HPGD inh – HPGD (human) dehydrogenase inhibition; P15428; purified HPGD, NADH fluorescence kinetic, PGE2 substrate; Potency, µM, inactives show top-dose activity change, negative = inhibition, actives largely listed as inhibitors; actives 4.3% (n = 150,000); AID 894; active = well fitted inhibition curve with a large enough effect, not every such curve was filed as active; inconclusive = small, poorly fitted or top-dose-only effect, or another doubt; inactive = no such curve, though single readings can be large or run the other way; also: potency is read from the fitted curve at half-maximal effect; % is scaled to controls: 0 for no effect and ±100 for the full control effect
Target sequence (P15428 whole entry, looked up): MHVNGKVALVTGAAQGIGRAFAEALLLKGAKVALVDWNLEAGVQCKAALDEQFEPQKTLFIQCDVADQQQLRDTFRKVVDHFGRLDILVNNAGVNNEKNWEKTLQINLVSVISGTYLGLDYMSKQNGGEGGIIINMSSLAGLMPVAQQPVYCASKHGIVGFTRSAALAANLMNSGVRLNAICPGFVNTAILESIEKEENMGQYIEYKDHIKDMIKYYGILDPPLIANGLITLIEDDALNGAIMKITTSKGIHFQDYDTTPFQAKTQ
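20 nM HPGD preincubated 15 min at room temperature with compound in 50 mM Tris-HCl pH 8, 0.01% Tween 20. Started with 1 mM NAD+ and 30 uM prostaglandin E2; NADH fluorescence (360/450 nm) read 5 times over 30-s intervals, last minus first.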
ALDH1A1 block – blocks purified human ALDH1A1 activity | Purified ALDH1A1, NADH fluorescence, propionaldehyde substrate | Potency, µM (doses to about 75.3 µM), for the others: at the top dose activity, negative = inhibition, usual class: inhibitors | actives 7.3% (n = 220,000); active = well fitted inhibition curve with a large enough effect, not every such curve was filed as active; inconclusive = small, poorly fitted or top-dose-only effect, or another doubt; inactive = no such curve, though single readings can be large or run the other way;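 also: potency is read from the fitted curve at half-maximal effect; plate controls were no enzyme wells and a reference inhibitor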
Target sequence (P00352 whole entry, looked up): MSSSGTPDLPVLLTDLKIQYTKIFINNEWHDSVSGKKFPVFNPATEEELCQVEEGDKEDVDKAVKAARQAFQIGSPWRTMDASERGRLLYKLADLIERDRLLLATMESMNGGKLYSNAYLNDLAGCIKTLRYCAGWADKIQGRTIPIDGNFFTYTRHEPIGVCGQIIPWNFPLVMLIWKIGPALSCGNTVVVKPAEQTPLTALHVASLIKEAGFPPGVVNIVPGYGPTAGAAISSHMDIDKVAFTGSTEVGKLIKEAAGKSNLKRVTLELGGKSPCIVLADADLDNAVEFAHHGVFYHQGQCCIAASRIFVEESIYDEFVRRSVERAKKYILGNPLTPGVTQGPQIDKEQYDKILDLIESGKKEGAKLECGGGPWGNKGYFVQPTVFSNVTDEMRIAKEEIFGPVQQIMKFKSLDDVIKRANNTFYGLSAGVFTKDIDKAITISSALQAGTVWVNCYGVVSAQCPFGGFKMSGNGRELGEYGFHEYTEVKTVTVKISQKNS
Starred values were filed as active, the others as inactive; ? = inconclusive; · = no result shown; ! = repeats disagree; [ ] = remark or other dose. Only some compounds are listed: those with a hit (about 11% of all), similar ones and a draw of the others. Unless noted, calls follow the shape of the dose curve; as a rule, active = well fitted curve in the direction sought with a large enough effect; inconclusive = small, poorly fitted or top-dose-only effect, or another doubt; inactive = no such curve, though single readings can be large; an effect the other way counts as inactive or inconclusive.

SMILES	GoLoco inh red	PNC assembly inh	HTT aggregate	HTT cytoprotect	HPGD inh	ALDH1A1 block
COC(=O)C(Cc1cncn1COCc1ccccc1)NC(=O)OC(C)(C)C (stereo not given)	1%	12	16%	2%	-5%	20µM*
CC(C)c1ccc(OCC(=O)Nc2cccc(C(=O)Nc3ccccc3C(=O)O)c2)cc1	-2%	·	15%	3%[10 µM]	·	20µM*
Cn1c(-c2ccccc2)nc2cnccc21	18%	·	-9%[9.22 µM]	0%[10 µM]	·	·
N#CC(C(=O)c1ccccc1)=C1SCCS1	8%	·	6%[9.22 µM]	-16%[10 µM]	·	14µM*
CC(=O)Nc1ccc(C(=O)OCC(=O)Nc2ccc(N3CCOCC3)cc2)cc1	0%	·	-6%	-27%	·	18µM*
CN1/C(=C\C(=O)C[n+]2ccc(C(=O)c3ccccc3)cc2)C(C)(C)c2ccccc21	8%	·	13µM*	-18%[10 µM]	·	-6%
OC[C@@H](O)CNc1ncnc2ccccc12	8%[14.2 µM]	·	·	1%[10 µM]	-9%	13%[13.5 µM]
CC(=O)OCCNc1cc(SCc2ccco2)c2nonc2c1[N+](=O)[O-]	-18%	13	3%	0%[10 µM]	?	?
CC(C)Cn1nnnc1S(=O)(=O)Cc1cccc(C#N)c1	0%	·	·	?	-29%	3.5µM*
CC1(C)CC(=O)C2=C(C1)OC(N)=C(C#N)C2C1C=CCCC1 (stereo not given)	-12%	?	-25%	2%	-25%	4µM*
COc1ccc(CNC(=O)COC(=O)c2ccco2)cc1	-15%	·	·	·	·	?
O=P(O)(O)O[C@@H]1O[C@H](CO)[C@@H](O)[C@H](O)[C@@H]1O	-1%[14.2 µM]	·	·	-6%[10 µM]	-1%	5%[13.5 µM]
C=C(C)C(O)/C=C/c1cccc(OC)c1 (stereo not given)	·	·	·	-3%[10 µM]	·	-9%[13.5 µM]
COc1ccc(C(=O)N/C(=C\c2ccco2)C(=O)NCCCn2ccnc2)cc1	-7%	?	17%	25%[10 µM]	-15%	-9%
Cc1ccc(S(=O)(=O)Nc2cc(C)nn2-c2ccccc2)cc1	-6%	-10	6%	5%	-7%	25µM*
CCC[C@H](N[C@@H](C)C(=O)N1[C@@H]2CCCC[C@H]2C[C@H]1C(=O)O)C(=O)OCC	1%	·	·	·	-16%	7%
COC(=O)/C(=C\c1ccc(O)cc1)c1nc2ccccc2[nH]1	14%	·	9%	18%	·	12µM*
CC1=Nn2c(nnc2C2CCCCC2)SC1	-10%	33	-14%	-5%	28µM*	?
CCc1ccc(OCC(=O)N(C)CCC#N)c(Br)c1	3%	-91*	-17%	-3%	-4%	23%
Cc1ccc(NC(=O)COC(=O)Cc2ccsc2)cc1S(=O)(=O)N1CCOCC1	5%	1	17%	-18%[10 µM]	0%	-3%
O=C(O)c1cc2c(s1)CCCC2	9%	4	-9%	16%[4.97 µM]	-12%	19%
CCN(CC)C(=O)Cn1cc(C(=O)C(=O)NCCCn2ccnc2)c2ccccc21	3%	·	-4%	-42%	·	-1%
CC(=O)OCC(=O)[C@@]12OC3(CCCC3)OC1CC1C3CCC4=CC(=O)C=C[C@@]4(C)[C@]3(F)C(O)C[C@]12C (stereo not given in full)	3%	·	21%	-61%	-7%	-3%
N#CC1=C(N)SC(N)=C(C#N)C1c1ccoc1	66%	?	-10%	5%[10 µM]	28µM*	20µM*
O=[N+]([O-])c1cc(Cl)c2cccnc2c1O	9%	·	?	-170%	·	-10%
SMILES	GoLoco inh red	PNC assembly inh	HTT aggregate	HTT cytoprotect	HPGD inh	ALDH1A1 block
Cc1c(NC(=S)Nc2ccccc2C(F)(F)F)cccc1[N+](=O)[O-]	·	?	6%	15%[10 µM]	·	22µM*
CCOC(=O)c1c(CSc2ccccc2)n(C)c2cc(Br)c(O)c(CN(C)C)c12	22µM*	·	-9%[9.22 µM]	-14%[10 µM]	·	·
CC(C)(C)c1ccc(O)c(/C=N\O)c1	11%	19	17%	-3%	-14%	1%
CCOc1ccc(OCc2cccc(C(=O)N3CCCC3)c2)cc1	-2%	-20	15%	-121%[0.074 µM]	-11%	-5%
COc1ccc(-n2c(=O)c(C)nc3cnc(Oc4ccccc4)nc32)cc1	49%	·	·	-4%	-8%	2.5µM*
CN(C1CCCCC1)S(=O)(=O)c1ccc2c(c1)c(=O)c(C(=O)NCCN1CCCC1)cn2C	-1%	?	?	-10%	-10%	7.9µM*
C=CCN(CC=C)CC(O)CN(c1cc([N+](=O)[O-])ccc1OC)S(=O)(=O)c1ccccc1 (stereo not given)	1%	6	15%	-9%[10 µM]	-14%	-1%
CCn1c(NCc2cc(Cl)ccc2O)nc2ccccc21	5%	·	29%[9.22 µM]	7%[10 µM]	·	·
FC(F)(F)c1cc(CO[C@@H]2CCCN[C@H]2c2ccccc2)cc(C(F)(F)F)c1	·	·	·	-22%[1.9 µM]	·	·
CCN(CC)CCNC(=O)c1cc([N+](=O)[O-])c(N(C)C)cc1OC	7%	·	-10%[9.22 µM]	5%[10 µM]	·	·
COCCn1c(C23CC4CC(CC(C4)C2)C3)n[nH]c1=S	-8%	3	-31%	15%	25µM*	-101%
Cc1csc(NC(=O)CSc2nc3sc(C)c(C)c3c(=O)[nH]2)n1	40%	?	-4%	-13%[10 µM]	13µM*	18µM*
C/C=C/c1ccc(OCCCCOc2ccccc2F)c(OC)c1	-2%	-125*	3%	12%[10 µM]	-17%	?
Cc1ccc(C)c2c(SC(C)C(=O)NCc3ccco3)nc(-c3ccccc3)nc12 (stereo not given)	9%	-100*	8%[9.22 µM]	6%[10 µM]	-22%	-1%
O=C(Nc1ccc(NC(=O)c2cccs2)cn1)c1ccccc1	7%	·	21%	-4%[10 µM]	·	?
CC(C)(C)c1cc[n+](-c2nc([O-])sc2C=O)cc1	2%	-113*	9%	·	-4%	6%
O=C(Cn1c(-c2ccccc2)c[n+]2ccsc12)c1ccc(Br)cc1	7%	·	-21%	-1%[10 µM]	·	12%
CCN(CC)c1ccc(NC(=O)Nc2ccccc2C(F)(F)F)cc1	67%	8	12%	-24%	-8%	4µM*
Cc1ccc(S(=O)(=O)N(CC(=O)O)c2ccc(Cl)cc2)cc1	·	·	·	·	-6%	3%
O=C(c1cc(-c2ccccc2O)on1)N1CCc2ccccc2C1	4%	?	7%	1%	?	?
O=C(NNc1nc2ccc(Cl)cc2s1)c1cc(-c2cccs2)nc2ccccc12	6%	62	14µM*	·	-17%	34%
COc1ccc(Cc2nnc(NC(=O)Cn3cnc4c3c(=O)n(C)c(=O)n4C)s2)cc1OC	0%	-11	?	-10%	14µM*	?
CCCCNC(=O)CCNS(=O)(=O)c1ccc(C)cc1	-10%	?	-10%	1%	-1%	-8%
